# Data: PubChem BioAssay (NCI)
# Compounds without any hit were thinned out: in the full panel of roughly 83,000, 20% have a hit.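 Cell lines were cultured in 96-well plates, exposed to a single compound concentration, and assessed for percent growth 48 hours later.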 Values without a mark were called inactive. Active and inactive are the calls of the source. Rule for the calls: active = growth percent below 10; inactive = the rest.
# Key:
# Test in all cases: NCI-60 one-dose screen, 48 h (100 = growth as untreated, 0 = no growth, -100 = all killed)
# Details in all cases: 10 µM unless noted
# SR leukemia = system: SR leukemia
# RPMI-8226 leukemia = system: RPMI-8226 leukemia
# OVCAR-8 ovarian = system: OVCAR-8 ovarian
# OVCAR-5 ovarian = system: OVCAR-5 ovarian
# OVCAR-4 ovarian = system: OVCAR-4 ovarian
# SK-OV-3 ovarian = system: SK-OV-3 ovarian
# IGROV1 ovarian = system: IGROV1 ovarian
# OVCAR-3 ovarian = system: OVCAR-3 ovarian
# HS 578T breast = system: HS 578T breast
# NCI/ADR-RES ovarian = system: NCI/ADR-RES ovarian
SMILES,growth (SR leukemia),growth (RPMI-8226 leukemia),growth (OVCAR-8 ovarian),growth (OVCAR-5 ovarian),growth (OVCAR-4 ovarian),growth (SK-OV-3 ovarian),growth (IGROV1 ovarian),growth (OVCAR-3 ovarian),growth (HS 578T breast),growth (NCI/ADR-RES ovarian)
O=C1/C(=C(/c2ccccc2)N2CCOCC2)Cc2ccccc21,26.6%,16.5%,20.4%,34.4%,31.7%,93.6%,14%,-60.7% (active),5.18% (active),-33.1% (active)
O=C1/C(=C/c2ccc(Cl)cc2)SC(=S)N1CCc1ccc(O)cc1,102%,90.6%,97.6%,104%,58.4%,90.9%,14.6%,98.2%,86.1%,98.5%
NC(=NCCCOc1ccc(Cl)cc1)Nc1ccc(Cl)cc1,4.92% (active),15.1%,60.4%,30.5%,26.4%,69.2%,8.71% (active),54.3%,41.5%,53.1%
C/C1=C\CC[C@@]2(C)O[C@H]2[C@H]2OC(=O)C(CN3CCN(CC4C(=O)O[C@H]5[C@H]4CC/C(C)=C/CC[C@@]4(C)O[C@@H]54)CC3)[C@@H]2CC1 (stereo not given in full),66%,79%,91.5%,103%,103%,110%,101%,79.7%,98.7%,101%
COc1cccc(C2=NN3C(C2)c2cc(Br)cc(OC)c2OC32CCN(Cc3ccccc3)CC2)c1 (stereo not given),111%,107%,104%,105%,90.8%,106%,98.6%,105%,94.7%,105%
COc1ccc(S(=O)(=O)N2CCCCC2)cc1NC(=O)c1[nH]c(C)c2c1CCCCC2=O,34.3%,10.1%,32.8%,48.4%,42%,19.7%,15.3%,23.5%,15.4%,28.3%
O=C(Nc1ccc(Cl)cc1)c1cc2cc(F)ccc2cc1O,4.79% (active),-8.91% (active),8.21% (active),29.9%,26.4%,-18.7% (active),42.5%,23%,18.6%,4.6% (active)
COc1ccc(SC2c3cc(OC)c(OC)cc3Oc3nc(N)c(C#N)c(N)c32)cc1 (stereo not given),-36.2% (active),-36.1% (active),-85.4% (active),-71.7% (active),-97.1% (active),-81.3% (active),-77.1% (active),-96.1% (active),-2.22% (active),-16.3% (active)
CCCCn1c(-c2ccc(C(=O)O/N=C(\N)c3ccc4c(c3)OCO4)cc2)nc(-c2ccccc2)c1-c1ccccc1,-29.2% (active),29.6%,44.5%,54.1%,40.1%,89.5%,-68.5% (active),38.5%,41.1%,18.6%
NC(=O)c1cc(I)ccc1NC(=O)/C=C/c1ccccc1Cl,-30.4% (active),-11.5% (active),31.3%,38.2%,9.92% (active),4.87% (active),77.5%,-40.8% (active),-17.6% (active),8.88% (active)
CC1=C[C@H]2c3c(c(O)c(O)c4oc5cc(O)ccc5c(=O)c34)[C@H](c3cc(O)c(O)c4oc5cc(O)ccc5c(=O)c34)[C@H]2C(C)(C)C1,24.6%,29.5%,25.4%,59.1%,56%,59.7%,21.4%,46.4%,22.4%,101%
O=C1Nc2c(ccc(Cl)c2Cl)/C1=C\c1ccc(C(F)(F)F)cc1,104%,62.8%,85.1%,83.9%,75.1%,88.2%,54.1%,68.2%,63.9%,85.8%
